60 molecules from PubChem BioAssay AID651744 (Broad Institute, 2012) can be followed below.

Out of some 5,600 compounds screened, about 3,100 (55%) were called active. Roughly 3% stayed inconclusive and do not appear here.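 The calls were made as follows: active = mean loss of cell viability signal at or above a set limit, and enough replicates individually reaching it; inconclusive = meets only the mean limit or only the replicate share; inactive = meets neither condition.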 The set was probably picked from earlier hits. The list is a sample of the results.

The term inhibition denotes the relative decrease from the control value, in per cent.

A short description of this assay: viability loss of mouse 3T3 cells – cell-based, cherry-pick, single point, set 2, cytotoxicity control, confirmation (AID 651744).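 Also: 0% = median of neutral control wells and 100% = median of positive control wells.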 Particulars: NIH/3T3 viability, CellTiter-Glo ATP luminescence, 90 h; at 24.9 µM; stronger effect = higher value. For orientation: Cellular ATP, detected with luciferase, serves as a proxy for viable cell number.
Regarding `C[C@H](CO)N1C[C@H](C)[C@@H](CN(C)S(=O)(=O)c2cccc(F)c2)OCc2ccccc2-c2c(n(C)c3ccccc23)C1=O`, the inhibition is 4.71% (inactive).
Consider `CCC(=O)N1CCCCN2[C@H](C1)[C@@H](c1ccc(-c3ccc(F)cc3)cc1)[C@@H]2CO`, for which the inhibition is 48.8% (active).
For `COc1ccccc1-c1ccc2c(c1)O[C@H](CN(C)S(=O)(=O)c1ccc(C)cc1)[C@@H](C)CN([C@H](C)CO)S2(=O)=O`, the inhibition is 31.1% (active).
As to `C[C@H]1CCCCO[C@H](CN(C)Cc2ccccc2)[C@@H](C)CN([C@@H](C)CO)C(=O)c2cc(NC(=O)c3ccccc3)ccc2O1`, the inhibition is 40.7% (active).
In the case of `C[C@H](CO)N1C[C@H](C)[C@@H](CN(C)Cc2ccc(C(F)(F)F)cc2)OCCCC[C@H](C)Oc2ccc(NC(=O)C3CCCCC3)cc2C1=O`, the inhibition is 22.4% (inactive).
With `O=C(Nc1cc(Cl)cc(Cl)c1)N[C@H]1CC[C@@H](CCNS(=O)(=O)c2cccc(F)c2)O[C@H]1CO`, the inhibition was 57.3% (active).
On to `O=C(c1cnccn1)N1CC[C@@H]2[C@H](CO)Nc3ccc(-c4cccc(F)c4)cc3[C@@H]21`, for which the inhibition is 42.7% (active).
Consider `C[C@@H]1CN([C@H](C)CO)C(=O)c2cccc(NC(=O)c3cnccn3)c2O[C@@H]1CN(C)Cc1ccc(C(=O)Nc2ccccc2N)cc1`, for which the inhibition is 68.5% (active).
Turning to `C[C@@H]1CN([C@H](C)CO)C(=O)c2cc(NS(C)(=O)=O)ccc2O[C@@H](C)CCCCO[C@H]1CN(C)S(=O)(=O)c1cn(C)cn1`, the inhibition is -25.6% (inactive).
With `O=S(=O)(c1ccc(F)cc1)N1CCCCN2[C@H](C1)[C@H](c1ccc(C3=CCCCC3)cc1)[C@@H]2CO`, the inhibition was 105% (active).
`O=S(=O)(c1ccccc1)N1CC[C@@H]2[C@H]1c1cc(C#Cc3cccc(F)c3)ccc1N[C@@H]2CO`: the inhibition was 72.4% (active).
The value for `C[C@@H]1CN([C@H](C)CO)C(=O)c2cccc(NC(=O)NC3CCCCC3)c2O[C@H]1CN(C)Cc1ccc(C(F)(F)F)cc1` was 106% (active).
Regarding `CC(C)NC(=O)Nc1ccc2c(c1)C(=O)N([C@@H](C)CO)C[C@H](C)[C@H](CN(C)S(=O)(=O)c1ccc(Cl)cc1)OCCCC[C@H](C)O2`, the inhibition is 14% (inactive).
`Cc1ccc(-c2ccc([C@H]3[C@H](CO)N4CCCCN(Cc5cncnc5)C[C@@H]34)cc2)cc1`: the inhibition is 64.8% (active).
Turning to `C[C@@H]1CN([C@H](C)CO)C(=O)c2cc(C#Cc3ccccn3)cnc2O[C@H]1CN(C)Cc1ccccc1`, the inhibition was -11.5% (inactive).
With `C[C@H](CO)N1C[C@H](C)[C@H](CN(C)Cc2ccc(C(F)(F)F)cc2)OCCCC[C@H](C)Oc2ccc(NS(=O)(=O)c3ccc(Cl)cc3)cc2C1=O` the figure was 105% (active); with `C[C@@H]1CN([C@@H](C)CO)C(=O)c2cc(C#CC3CCCCC3)cnc2O[C@H]1CN(C)S(=O)(=O)c1ccccc1`, 106% (active); with `CC(C)CC#Cc1ccc2c(c1)O[C@H](CN(C)C(=O)C1CC1)[C@@H](C)CN([C@@H](C)CO)S2(=O)=O`, 34.8% (active).
Turning to `C[C@H]1CN([C@@H](C)CO)S(=O)(=O)c2ccc(C#Cc3cccc(F)c3)cc2O[C@@H]1CN(C)S(=O)(=O)c1cn(C)cn1`, the inhibition is 77.2% (active).
The value for `C[C@@H]1CCCCO[C@H](CN(C)C(=O)NC2CCCCC2)[C@H](C)CN([C@H](C)CO)C(=O)c2cc(NS(=O)(=O)c3ccc(Cl)cc3)ccc2O1` was -1.41% (inactive); that for `Cc1ccc(S(=O)(=O)N2C[C@@H](O)COC[C@@H]3O[C@H](CC(=O)NCc4ccc(Cl)c(Cl)c4)CC[C@H]32)cc1` was 8.83% (inactive).
Take `CCCC#Cc1ccc([C@@H]2[C@@H](C#N)N(C(=O)C3CCCC3)[C@@H]2CO)cc1`: the inhibition was 23.7% (inactive).
As for `CCCC#Cc1ccc2c(c1)O[C@H](CN(C)C(=O)CC)[C@@H](C)CN([C@H](C)CO)S2(=O)=O`, the inhibition is 48.4% (active).
The value for `C[C@H](CO)N1C[C@H](C)[C@H](CN(C)C(=O)C2CCCCC2)Oc2ncc(C#Cc3cccc(F)c3)cc2C1=O` was 92.3% (active).
Consider `C[C@H]1CN([C@@H](C)CO)S(=O)(=O)c2ccc(C#CCN(C)C)cc2O[C@@H]1CN(C)Cc1ccc(F)cc1`, for which the inhibition is 105% (active).
With `O=C(CN1CCOCC1)N1CCCCN2[C@@H](CO)[C@H](c3ccc(-c4ccccc4)cc3)[C@@H]2C1` the figure was 6.88% (inactive).
Take `O=C(NCC1CCCCC1)[C@H]1[C@H](CO)[C@H]2Cn3c(cccc3=O)[C@H]2N1C(=O)CC1CC1`: the inhibition was 2.76% (inactive).
As to `O=S(=O)(Cc1ccccc1)N1CCCCN2[C@@H](CO)[C@H](c3ccc(-c4cccnc4)cc3)[C@@H]2C1`, the inhibition was -12.4% (inactive).
Take `COc1ccc(NC(=O)Nc2ccc3c(c2)C(=O)N([C@H](C)CO)C[C@@H](C)[C@H](CN(C)Cc2ccc(Cl)c(Cl)c2)OCCCC[C@@H](C)O3)cc1`: the inhibition is -0.512% (inactive).
As to `COc1cccc(S(=O)(=O)N2CCCCN3[C@H](CO)[C@H](c4ccc(-c5ccncc5)cc4)[C@H]3C2)c1`, the inhibition was 36.2% (active).
For the molecule `C[C@@H]1CCCCO[C@H](CN(C)S(=O)(=O)c2cccs2)[C@H](C)CN([C@H](C)CO)C(=O)c2cc(NS(=O)(=O)c3ccc(F)cc3)ccc2O1`, the inhibition was -27.9% (inactive).
Take `C[C@@H]1CN([C@H](C)CO)C(=O)c2cc(NS(=O)(=O)c3ccc(Cl)cc3)ccc2O[C@@H](C)CCCCO[C@H]1CN(C)Cc1ccccc1`: the inhibition was 103% (active).
For `COc1ccccc1-c1ccc2c(c1)O[C@@H](CN(C)C)[C@H](C)CN([C@H](C)CO)S2(=O)=O`, the inhibition is 19.5% (inactive).
`C[C@@H]1CCCCO[C@H](CN(C)C(=O)NC2CCCCC2)[C@H](C)CN([C@H](C)CO)C(=O)c2cc(NC(=O)Nc3ccc(F)cc3)ccc2O1`: the inhibition was 1.83% (inactive).
Turning to `COCCNC[C@@H]1[C@H](c2ccccc2)[C@H](CO)N1c1nc(C)c(C)s1`, the inhibition is 5.9% (inactive).
Consider `CCS(=O)(=O)N1CCCCN2[C@@H](CO)[C@@H](c3ccc(-c4ccccc4)cc3)[C@@H]2C1`, for which the inhibition was 49.5% (active).
`O=C(C[C@@H]1C[C@@H]2c3cc(NC(=O)c4ccc5c(c4)OCO5)ccc3O[C@@H]2[C@@H](CO)O1)NCc1ccc(Cl)cc1`: the inhibition was 14.5% (inactive).
`COc1ccc(NC(=O)N(C)C[C@@H]2OCCCC[C@@H](C)Oc3ccc(NS(=O)(=O)c4ccc(Cl)cc4)cc3C(=O)N([C@H](C)CO)C[C@H]2C)cc1`: the inhibition was -14.7% (inactive).
As for `COc1ccc(NC(=O)N(C)C[C@@H]2Oc3c(NC(=O)NC4CCCCC4)cccc3C(=O)N([C@@H](C)CO)C[C@@H]2C)cc1`, the inhibition is 2.03% (inactive).
For `C[C@@H]1CCCCO[C@@H](CN(C)C(=O)Nc2ccc(F)cc2)[C@H](C)CN([C@H](C)CO)C(=O)c2cc(NC(=O)Nc3cccc4ccccc34)ccc2O1`, the inhibition was -7.66% (inactive).
With `C[C@@H]1CN([C@H](C)CO)C(=O)c2cc(/C=C/c3ccccc3)cnc2O[C@@H]1CN(C)Cc1ccncc1`, the inhibition was 26.2% (active).
Turning to `CC(C)CC#Cc1ccc2c(c1)O[C@H](CN(C)Cc1ccncc1)[C@H](C)CN([C@H](C)CO)S2(=O)=O`, the inhibition is 104% (active).
For `O=C(Nc1ccccc1)N1CCCCN2[C@H](CO)[C@@H](c3ccc(C#Cc4ccccn4)cc3)[C@H]2C1`, the inhibition is 9.74% (inactive).
As to `Cc1ccc(-c2cnc3c(c2)C(=O)N([C@@H](C)CO)C[C@@H](C)[C@H](CN(C)Cc2ccccc2F)O3)cc1`, the inhibition is 92.5% (active).
Regarding `N#Cc1ccc(-c2ccc3c(c2)[C@@H]2[C@@H](CCN2C(=O)Cc2ccncc2)[C@@H](CO)N3)cc1`, the inhibition was 14.4% (inactive).
With `CC(C)CC#Cc1ccc2c(c1)O[C@H](CN(C)Cc1cccnc1)[C@H](C)CN([C@@H](C)CO)S2(=O)=O` the figure was 97% (active).
`C[C@@H]1CN([C@@H](C)CO)S(=O)(=O)c2ccc(C#Cc3ccc(F)cc3)cc2O[C@H]1CN(C)S(C)(=O)=O`: the inhibition is 64.1% (active).
As to `CC(=O)N(C)C[C@@H]1[C@@H](c2ccc(-c3ccccc3F)cc2)[C@@H](CO)N1C(C)=O`, the inhibition was -5.68% (inactive).
For the molecule `COc1ccc(S(=O)(=O)Nc2ccc3c(c2)C(=O)N([C@H](C)CO)C[C@@H](C)[C@@H](CN(C)CC2CCCCC2)OCCCC[C@@H](C)O3)cc1`, the inhibition is 107% (active).
As to `CN1C(=O)c2cc(NC(=O)c3cnccn3)ccc2OC[C@@H]2O[C@H](CC(=O)N[C@@H]3CCN(Cc4ccccc4)C3)CC[C@@H]21`, the inhibition was -11.4% (inactive).
For the molecule `CN(C)C(=O)c1ccc(-c2ccc([C@@H]3[C@H](CO)N4CCCCN(S(C)(=O)=O)C[C@@H]34)cc2)cc1`, the inhibition was 6.63% (inactive).
For the molecule `COc1ccc(S(=O)(=O)Nc2ccc3c(c2)C(=O)N([C@@H](C)CO)C[C@H](C)[C@H](CN(C)Cc2ccc(C(F)(F)F)cc2)O3)cc1`, the inhibition was 35.2% (active).
For the molecule `N#Cc1cccc(-c2ccc([C@H]3[C@H](CO)N4CCCCN(C(=O)Nc5cccc(F)c5)C[C@@H]34)cc2)c1`, the inhibition was 105% (active).
In the case of `COc1ccccc1C#Cc1ccc([C@@H]2[C@H](CO)N3CCCCN(C(=O)C4CC4)C[C@@H]23)cc1`, the inhibition is 100% (active).
With `COc1ccc(CN(C)C[C@H]2OCCCC[C@H](C)Oc3ccc(NC(=O)Nc4ccc5c(c4)OCO5)cc3C(=O)N([C@H](C)CO)C[C@@H]2C)cc1` the figure was 103% (active).
On to `C[C@H](CO)N1C[C@H](C)[C@@H](CN(C)S(=O)(=O)c2ccccc2)Oc2ncc(C#Cc3ccccc3F)cc2C1=O`, for which the inhibition was 69.9% (active).
As for `C[C@@H]1CCCCO[C@H](CN(C)S(=O)(=O)c2ccc(F)cc2)[C@H](C)CN([C@@H](C)CO)C(=O)c2cc(NS(=O)(=O)c3ccccc3)ccc2O1`, the inhibition is -19.2% (inactive).
For `COc1ccc(NC(=O)N2CC[C@@H]3[C@@H](CO)N(C)c4ccc(-c5cccc(F)c5)cc4[C@@H]32)cc1`, the inhibition was 20.7% (inactive).
As for `COc1ccc(NC(=O)Nc2ccc3c(c2)C(=O)N([C@H](C)CO)C[C@H](C)[C@H](CN(C)S(=O)(=O)c2ccc(Cl)cc2)OCCCC[C@H](C)O3)cc1`, the inhibition is 3.56% (inactive).
In the case of `C[C@H]1CN([C@@H](C)CO)S(=O)(=O)c2ccc(C#CC3CCCC3)cc2O[C@H]1CN(C)C(=O)Cc1ccncc1`, the inhibition was 103% (active).
